The list is not random: actives were taken first. Their share in the collection is about 19%.
DT40 TDP1 CPT: qHTS for Inhibitors of human tyrosyl-DNA phosphodiesterase 1 (TDP1): qHTS in cells in presence of CPT; 420,000 compounds, 12% hits; Potency, µM (top dose mostly 46.2 µM), inactives show at the top dose activity change, negative = growth inhibition, usual class: inhibitors; chicken DT40 Tdp1-/-;hTDP1 cells + 20 nM CPT, ATP luminescence, 48 h; further: potency means the concentration at half of the fitted maximal effect; nearly all actives have a fitted effect of over 55% in size
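Chicken DT40 Tdp1-/- cells complemented with human TDP1, 400 cells/well, exposed to compounds plus 20 nM camptothecin for at least 48 h at 37 C; viability read as ATP content by CellTiter-Glo luminescence.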
HT1080-NT tox: qHTS for induction of synthetic lethality in tumor cells producing 2HG: qHTS for the HT-1080-NT fibrosarcoma cell line; HT-1080-NT fibrosarcoma viability, CellTiter-Glo ATP luminescence, 48 h; Potency, µM (highest dose often 46.1 µM), inactives show at the top dose activity, negative = less viability, actives largely listed as cytotoxic; 360,000 compounds, 1.6% hits; AID 686970, 2013;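 further: NT is the 2HG producing partner of a matched IDH1 knockdown line; potency means the concentration at half of the fitted maximal effect; 0% = DMSO-treated cells and -100% = media-only wells without cells; nearly all actives have a fitted effect of over 55% in size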
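HT-1080-NT fibrosarcoma cells (2HG-overproducing), 750 cells/well in RPMI with 5% FBS, dosed after 2 h and incubated 48 h at 37C. CellTiter-Glo luminescence normalized to DMSO and no-cell wells; concentration-response curves fitted and classed.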
IL1B secr inh: qHTS for Inhibitors of Inflammasome Signaling: IL-1-beta AlphaLISA Primary Screen | THP-1 LPS/ATP IL-1B secretion, AlphaLISA, 16 h; active compounds read low | activity change, % at 57.5 µM | 360,000 compounds, 4.7% hits; in the data active means activity change below about -50%; inconclusive means mostly about -30% to -49%
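THP-1 cells pretreated 1 hr with compounds (up to 57.5 uM final), then stimulated with LPS (250 ng/mL final) plus ATP (1.25 mM final); secreted IL-1B measured by AlphaLISA after 16 hr, decreased signal indicating inhibition.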
HT1080 IDH1KD tx: qHTS for induction of synthetic lethality in tumor cells producing 2HG: qHTS for the HT-1080-IDH1KD cell line; HT-1080 IDH1 knockdown viability, ATP luminescence, 48 h; Potency, µM (doses to about 46.1 µM), without a hit: top-dose activity, negative = toxicity, usual class: cytotoxic; 360,000 compounds, 2% hits; AID 686971, 2013;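 further: potency means the concentration at half of the fitted maximal effect; 0% = DMSO wells and -100% = cell-free medium wells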
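Assay cells: HT-1080 with IDH1 knockdown, 750 per well, RPMI/5% FBS. Exposure: 48 h at 37 °C following 2 h pre-incubation. Read: CellTiter-Glo luminescence; fitted concentration-response, curve class assigned.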
uPA generation: qHTS for Inhibitors of Cell Surface uPA Generation; Potency, µM (series often up to 38.3 µM), inactives show at the highest dose activity change, negative = inhibition, actives largely listed as inhibitors; AID 540303, 2011; cell surface uPA generation assay, qHTS; 330,000 compounds, 0.31% hits; active means well fitted inhibition curve with a large enough effect; inconclusive means small, poorly fitted or top-dose-only effect; inactive means no such curve, though single readings can be large or run the other way; tested in mouse RAW 264.7 cells; further: potency means the concentration at half of the fitted maximal effect; nearly all actives have a fitted effect of over 55% in size
TDP1 cell noCPT: qHTS for Inhibitors of human tyrosyl-DNA phosphodiesterase 1 (TDP1): qHTS in cells in absence of CPT; 420,000 compounds, 15% hits; Potency, µM (titrated, usually from 46.2 µM), for the others: at the top dose activity change, negative = growth inhibition, usual class: inhibitors; DT40 Tdp1-/- hTDP1 cells, no CPT, ATP luminescence, 48 h; further: potency means the concentration at half of the fitted maximal effect; nearly all actives have a fitted effect of over 55% in size
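Compound effects on proliferation are scored in DT40 Tdp1-/-;hTDP1 cells in the absence of CPT. ATP levels (CellTiter-Glo luminescence) are recorded after a ≥48 hr, 37 °C incubation.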
* = called active by the depositor; [ ] = dose if it differs, or a comment. Unless noted, the call rests on the fitted dose curve; in most records, active means well fitted curve in the direction sought with a large enough effect; inconclusive means small, poorly fitted or top-dose-only effect, or another doubt; inactive means no such curve, though single readings can be large; an effect the other way counts as inactive or inconclusive. Unless noted, on the % scale 0 is the no-effect control and ±100 the full control effect.

What do the screens show for `O=C(CN1C(=O)COc2ccc(S(=O)(=O)N3CCCCCC3)cc21)Nc1cccc(Cl)c1`?
DT40 TDP1 CPT: inconclusive; TDP1 cell noCPT: 21µM*

Results for CCOC(=O)c1c(C)c(-c2ccccc2)n(CC(=O)Nc2ccc(OCC)cc2)c1C ?
DT40 TDP1 CPT: -3%; TDP1 cell noCPT: -29%

Results for CC(CCC(=O)O)C1CCC2C3CC(O)[C@@H]4CC(O)CC[C@]4(C)C3CC[C@@]12C (stereo partly drawn) ?
DT40 TDP1 CPT: 4%; TDP1 cell noCPT: -9%

What do the screens show for `O=C(Cc1ccc(F)cc1)Nc1nnc2n1CCS2`?
DT40 TDP1 CPT: -4%; TDP1 cell noCPT: -5%

How did Cc1cc(C)c(S(=O)(=O)NC2CCN(Cc3ccccc3)CC2)c(C)c1 do in these assays?
DT40 TDP1 CPT: inconclusive; HT1080-NT tox: 11%; IL1B secr inh: -1; HT1080 IDH1KD tx: -12%; uPA generation: 8%; TDP1 cell noCPT: inconclusive

What do the screens show for `Cc1cccc(NC(=O)C(=O)NCC2CCCN2S(=O)(=O)c2ccccc2)c1` (stereo not drawn)?
DT40 TDP1 CPT: 15µM*; HT1080-NT tox: 1%; IL1B secr inh: 6; HT1080 IDH1KD tx: -3%; uPA generation: -1%; TDP1 cell noCPT: 10µM*

Results for O=C(Nc1ccc(C(F)(F)F)cc1)C1CC(=O)N(c2ccc3c(c2)OCCO3)C1 (stereo not drawn) ?
DT40 TDP1 CPT: -15%; HT1080-NT tox: -5%; IL1B secr inh: 3; HT1080 IDH1KD tx: -11%; uPA generation: 11%; TDP1 cell noCPT: -16%

Results for COc1ccccc1-c1cc(NC=O)c2ncc(-c3ccc(S(C)(=O)=O)cc3)n2c1 ?
DT40 TDP1 CPT: 12µM*; HT1080-NT tox: -15%; IL1B secr inh: inconclusive; HT1080 IDH1KD tx: -29%; TDP1 cell noCPT: 9.2µM*

How did Cc1ccc(NC(=S)N(CCN(C)C)Cc2cc3cc(C)cc(C)c3[nH]c2=O)cc1 do in these assays?
DT40 TDP1 CPT: inconclusive; HT1080-NT tox: -10%; IL1B secr inh: -53*; HT1080 IDH1KD tx: -12%; uPA generation: 3%; TDP1 cell noCPT: 4.6µM*

Results for CC(C)OCCCNC1=C(Cl)C(=O)c2ccccc2C1=O ?
DT40 TDP1 CPT: inconclusive; HT1080-NT tox: -22%; HT1080 IDH1KD tx: inconclusive; uPA generation: -6%; TDP1 cell noCPT: inconclusive

Results for CCc1ccc(S(=O)(=O)c2nnn3c2nc(NC(C)C)c2sccc23)cc1 ?
DT40 TDP1 CPT: 21µM*; TDP1 cell noCPT: inconclusive

How did Cc1ccc(NC(=O)/C=C/c2ccco2)nc1 do in these assays?
DT40 TDP1 CPT: 0.013µM*; HT1080-NT tox: 0.046µM*; IL1B secr inh: -29; HT1080 IDH1KD tx: 0.0058µM*; uPA generation: -14%; TDP1 cell noCPT: 0.0058µM*

Results for Cc1ccc(OCCn2cc(/C=C3\C(=O)NN(c4ccccc4)C3=O)c3ccccc32)cc1 ?
DT40 TDP1 CPT: 16µM*; HT1080-NT tox: 3%; IL1B secr inh: -1; HT1080 IDH1KD tx: 2%; uPA generation: 7%; TDP1 cell noCPT: 26µM*

How did CO[C@H]1CN(C)C(=O)c2ccc(NS(=O)(=O)c3ccccc3F)cc2OC[C@H](C)NC[C@@H]1C do in these assays?
DT40 TDP1 CPT: 4%; HT1080-NT tox: 15%; IL1B secr inh: -5; HT1080 IDH1KD tx: 1%; TDP1 cell noCPT: -16%

How did O=C(Nc1ccccc1C(=O)NCc1ccccc1)c1ccccc1Br do in these assays?
DT40 TDP1 CPT: 23µM*; HT1080-NT tox: 0%; IL1B secr inh: -4; HT1080 IDH1KD tx: 7%; uPA generation: 1%; TDP1 cell noCPT: inconclusive

How did CCN(CC)C(=O)Oc1ccc2c(=O)c(-c3ccccc3)coc2c1 do in these assays?
DT40 TDP1 CPT: inconclusive; HT1080-NT tox: -19%; IL1B secr inh: -54*; HT1080 IDH1KD tx: -3%; uPA generation: 13%; TDP1 cell noCPT: inconclusive

How did O=C(CN1C(=O)NC2(CCCCCCC2)C1=O)Nc1cccc(Br)c1 do in these assays?
DT40 TDP1 CPT: 16µM*; HT1080-NT tox: -11%; IL1B secr inh: -5; HT1080 IDH1KD tx: -19%; uPA generation: -2%; TDP1 cell noCPT: 21µM*

How did COc1cc(C2c3cc4c(cc3OC(C)(N3CCCC3)C2C)OCO4)cc(OC)c1OC (stereo not drawn) do in these assays?
DT40 TDP1 CPT: 1.2µM*; HT1080-NT tox: inconclusive; IL1B secr inh: 20; HT1080 IDH1KD tx: inconclusive; uPA generation: -9%; TDP1 cell noCPT: 1.2µM*

What do the screens show for `O=[N+]([O-])c1ccc(OC(F)F)c(/C=N/n2cnnc2)c1`?
DT40 TDP1 CPT: 5.8µM*; HT1080-NT tox: -23%; IL1B secr inh: 32; HT1080 IDH1KD tx: inconclusive; uPA generation: 0%; TDP1 cell noCPT: 6.5µM*

How did CC(NCCCSc1ccccc1)C(O)c1ccc(O)cc1 (stereo not drawn) do in these assays?
DT40 TDP1 CPT: inconclusive; HT1080-NT tox: -4%; IL1B secr inh: -18; HT1080 IDH1KD tx: -27%; TDP1 cell noCPT: inconclusive

Results for O=C(Oc1coc(CSc2ncccn2)cc1=O)c1ccccc1[N+](=O)[O-] ?
DT40 TDP1 CPT: -17%; HT1080-NT tox: -1%; IL1B secr inh: 0; HT1080 IDH1KD tx: 3%; uPA generation: 8%; TDP1 cell noCPT: inconclusive

How did CSc1ncc(C(=O)NCc2ccc(F)cc2)c(-c2ccccc2)n1 do in these assays?
DT40 TDP1 CPT: -13%; TDP1 cell noCPT: active

Results for CCOC1CCCc2oc(-c3ccc(OC)cc3)c(C(=O)NCCCCO)c21 (stereo not drawn) ?
DT40 TDP1 CPT: -8%; HT1080-NT tox: -1%; IL1B secr inh: -20; HT1080 IDH1KD tx: 14%; TDP1 cell noCPT: -21%

How did COc1cc(-c2c(-c3cc(OC)c(OC)c(OC)c3)noc2C)ccc1F do in these assays?
DT40 TDP1 CPT: 0.092µM*; HT1080-NT tox: 0.13µM*; IL1B secr inh: 88; HT1080 IDH1KD tx: 0.33µM*; uPA generation: inconclusive; TDP1 cell noCPT: 0.0073µM*

Results for Cc1nc(-c2ccccc2)cc(-c2ccccc2)n1 ?
DT40 TDP1 CPT: 2%; HT1080-NT tox: 1%; IL1B secr inh: 27; HT1080 IDH1KD tx: -2%; uPA generation: 0%; TDP1 cell noCPT: 0%

How did COc1ccc(N2CC(O)=C(c3nc4ccccc4s3)C2=N)cc1 do in these assays?
DT40 TDP1 CPT: -27%; HT1080-NT tox: inconclusive; IL1B secr inh: 29; HT1080 IDH1KD tx: -28%; uPA generation: 1%; TDP1 cell noCPT: -15%

What do the screens show for `CC(C1CC1)N(Cc1ccccc1)C(=S)Nc1ccccc1` (stereo not drawn)?
DT40 TDP1 CPT: 15µM*; HT1080-NT tox: 19%; IL1B secr inh: 3; HT1080 IDH1KD tx: 8%; uPA generation: -4%; TDP1 cell noCPT: 23µM*
